This is one part of the list. Activity calls are given as the source filed them. Rule as the data show it: active = activation above about 12%; inactive = the rest.
Molecular target: Sphingosine 1-phosphate receptor 4 (Homo sapiens) (UniProt O95977)
Experiment: activators of human S1P4 signalling – cell-based, high throughput, confirmation (AID 1523);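 also: 0% = vehicle and 100% = full reference agonist response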
Settings: S1P4 agonist cell-based reporter assay; at 4.98 µM; active compounds read high

Sphingosine 1-phosphate receptor 4 (Homo sapiens), sequence (O95977 whole entry, looked up): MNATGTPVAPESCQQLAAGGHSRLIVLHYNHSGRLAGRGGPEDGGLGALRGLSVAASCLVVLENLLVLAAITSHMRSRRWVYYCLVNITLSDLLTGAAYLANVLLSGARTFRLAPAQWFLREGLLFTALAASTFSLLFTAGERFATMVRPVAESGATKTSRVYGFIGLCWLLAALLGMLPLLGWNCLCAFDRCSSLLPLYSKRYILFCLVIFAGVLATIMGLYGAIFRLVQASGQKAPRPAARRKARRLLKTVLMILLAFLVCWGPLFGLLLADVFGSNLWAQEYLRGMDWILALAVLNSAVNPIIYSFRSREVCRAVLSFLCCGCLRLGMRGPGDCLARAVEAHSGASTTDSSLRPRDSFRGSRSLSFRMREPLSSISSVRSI

| SMILES | activation |
| --- | --- |
| O=C(CSc1ccc(-c2ccc(F)cc2)nn1)Nc1ccc2c(c1)OCCO2 | -1.49% (inactive) |
| CNC(=O)c1[nH]cnc1C(=O)N[C@@H](CC(C)C)C(=O)OCc1ccccc1 | 48% (active) |
| CCCCCNC(=O)c1cccnc1SCC(=O)Nc1ccccc1OC | -2.09% (inactive) |
| C=CCn1c(SCn2nnc3ccccc3c2=O)nnc1-c1ccc(Cl)cc1 | -1.29% (inactive) |
| COc1ccc(C2CC(c3cccs3)=NN2c2ccc(F)cc2)cc1OC (stereo unspecified) | 10.7% (inactive) |
| Cc1cc(NC(=O)c2cc(-c3cccs3)on2)nn1Cc1ccc(Cl)cc1 | -0.63% (inactive) |
| COc1ccccc1CNC(=O)CNC(=O)c1cn(-c2ccccc2OC)c(=O)c2ccccc12 | -1.82% (inactive) |
| COC(=O)[C@@H]1CC[C@H](C)[C@@H](c2ccc(C)cc2)N1C(=O)c1ccc(/C=N/O[C@H](C)c2cn([C@@H]3COC[C@H]3O)nn2)cc1 | -1.25% (inactive) |
| CCn1c(CNC(=O)c2ccc(OC)c(OC)c2)nnc1SCC(=O)Nc1ccccc1 | -2.38% (inactive) |
| Cc1noc(C)c1COC(=O)COc1ccc(-c2ccccc2)cc1 | -2.48% (inactive) |
| CC(=O)Nc1ccc(SCC(=O)Nc2ccccc2Oc2ccccc2)cc1 | -3.24% (inactive) |
| CSc1sc(C(=O)NNC(=O)c2ccc(Cl)cc2)c2c1C=CCC2 | -2.13% (inactive) |
| Cc1cc(C)nc(N(C#N)CC(=O)Nc2ccccc2)n1 | -0.69% (inactive) |
| CCOc1ccc(-c2nnc(-c3ccco3)o2)cc1 | -1% (inactive) |
| O=C(CSc1nnc(Nc2ccccc2)s1)Nc1cccnc1Cl | -0.71% (inactive) |
| CC(C)C(c1nnnn1C(C)(C)C)N1CCN(Cc2cccnc2)CC1 (stereo unspecified) | -2.62% (inactive) |

From PubChem BioAssay AID1523 (The Scripps Research Institute Molecular Screening Center, 2009)
